The list is not random: actives were taken first. Their share in the collection is about 22%.
LmPK inh = qHTS Assay for Inhibitors of Leishmania Mexicana Pyruvate Kinase (LmPK) | Q27686 | purified LmPK, Kinase-Glo ATP luminescence, 1 h | Potency, µM (series often up to 57.5 µM), inactives show at the top dose activity change, negative = inhibition, actives largely listed as inhibitors | 290,000 tested, 0.37% active | AID 1721, 2009; also: potency is read from the fitted curve at half-maximal effect; % is scaled to controls: 0 for no effect and ±100 for the full control effect
Target sequence (Q27686 whole entry, looked up): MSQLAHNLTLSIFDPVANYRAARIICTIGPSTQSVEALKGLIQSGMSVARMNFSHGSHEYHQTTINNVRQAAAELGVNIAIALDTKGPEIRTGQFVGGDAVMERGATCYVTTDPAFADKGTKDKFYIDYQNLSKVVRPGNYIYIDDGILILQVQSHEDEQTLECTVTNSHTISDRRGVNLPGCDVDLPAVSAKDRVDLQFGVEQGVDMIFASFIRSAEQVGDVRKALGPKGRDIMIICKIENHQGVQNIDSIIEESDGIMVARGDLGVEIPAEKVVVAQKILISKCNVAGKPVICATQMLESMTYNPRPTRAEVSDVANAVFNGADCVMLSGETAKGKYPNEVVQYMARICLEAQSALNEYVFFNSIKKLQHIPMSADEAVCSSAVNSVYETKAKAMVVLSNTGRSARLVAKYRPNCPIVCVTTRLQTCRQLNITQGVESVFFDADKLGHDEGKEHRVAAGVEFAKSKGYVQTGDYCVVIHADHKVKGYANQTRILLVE
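0.1 nM LmPK, 0.5 mM PEP, 0.1 mM ADP; 50 mM imidazole pH 7.2, 7 mM MgCl2, 50 mM KCl; 1 h RT. Kinase-Glo luminescence readout, normalized to no-enzyme (full inhibition) and uninhibited wells.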
Pf growth 96h = Primary qHTS for delayed death inhibitors of the malarial parasite plastid, 96 hour incubation. P. falciparum luciferase reporter growth, 96 h. 320,000 tested, 6.9% active. Potency, µM (highest dose often 28.7 µM), without a hit: at the highest dose activity change, negative = inhibition, hits mostly inhibitors; also: potency is read from the fitted curve at half-maximal effect; % is scaled to controls: 0 for no effect and ±100 for the full control effect
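Compounds incubated with erythrocytes infected by luciferase-expressing P. falciparum (2% hematocrit, 0.05% parasitemia final) for 96 hours, 37 C in 5% CO2. Growth inhibition scored as decreased luciferase luminescence.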
Shiga toxin inh = A qHTS for Small Molecule Inhibitors of Shiga Toxin | AID 2315, 2010 | 290,000 tested, 9.2% active | inhibition, % at 38.7 µM | Vero cells, Shiga toxin protein synthesis inhibition reporter; in the data active = inhibition mostly above about 28%, no sharp cut-off; inactive = mostly below about 43%; also: 0% is about no effect
Cycloheximide cs = Cycloheximide Counterscreen for Small Molecule Inhibitors of Shiga Toxin; cell reporter, cycloheximide protein synthesis inhibition counterscreen; max response, %; 300,000 tested, 12% active; AID 2314, 2010; in the data active = max response mostly above about 13%, no sharp cut-off; inactive = mostly below about 14%; also: read at 38.3 µM for the half of the compounds with a filed dose; 0% is about no effect
Pf growth 48h = Primary qHTS for delayed death inhibitors of the malarial parasite plastid, 48 hour incubation; P. falciparum luciferase growth in erythrocytes, 48 h; Potency, µM (highest dose often 28.7 µM), without a hit: at the top dose activity change, negative = inhibition, hits mostly inhibitors; 310,000 tested, 5.9% active; AID 504832, 2011; also: potency is read from the fitted curve at half-maximal effect; % is scaled to controls: 0 for no effect and ±100 for the full control effect
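Cell-based growth assay: transgenic P. falciparum expressing firefly luciferase, cultured in red cells within RPMI 1640 containing 0.5% w/v Albumax, 24 mM bicarbonate and gentamycin. A drop in luciferase activity indicates inhibition.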
* marks the source's active call; other numbers are inactive results; u = inconclusive; x = no result shown; [ ] = dose if it differs, or a comment. Unless noted, calls follow the shape of the dose curve; as a rule, active = well fitted inhibition curve with a large enough effect; inconclusive = small, poorly fitted or top-dose-only effect, or another doubt; inactive = no such curve, though single readings can be large or run the other way.

SMILES | LmPK inh | Pf growth 96h | Shiga toxin inh | Cycloheximide cs | Pf growth 48h
CC(=O)c1ccc(NC(=O)C(C)Nc2ccc(Cl)cc2)cc1 (configuration not stated) | -2.9% | 33.6% | 20.0 | 9.0 | u
O=C(N/N=C/c1c[nH]c2ccccc12)c1cccc(O)c1 | 0.7% | 287.7% | 70.2* | 26.2* | 35.5%
O=C(c1ccc(C(=O)N2CCCc3ccccc32)s1)N1CCCc2ccccc21 | -0.8% | u | -12.6 | -2.1 | 0.0%
Cc1nn(C)c(C)c1CNC(=O)Nc1cccc(Cl)c1 | 15.4% | u | 113.6* | 56.9* | 294.8%
O=C(Cc1cccc2ccccc12)N/N=C/c1ccc(Sc2cccc3cccnc23)o1 | -0.2% | 6.57µM* | -10.0 | -1.2 | x
COc1ccc(C2C(C(=O)c3cccs3)=C(O)C(=O)N2c2cccc(C)n2)cc1OC (configuration not stated) | -4.7% | 20.7% | 31.7* | 19.5* | 5.7%
Nc1ccc(S(=O)(=O)Nc2nccc(/C=C/c3cccc(Br)c3)n2)cc1 | 3.8% | -3.2% | -29.5 | -2.3 | -2.2%
CCCCCN=C(N)N/N=C/c1c[nH]c2ccc(OC)cc12 | x | 3.01µM* | x | x | 3.01µM*
COCCN=c1scc(-c2cccs2)n1/N=C/c1ccc(O)c(O)c1O | -6.7% | 4.15µM* | 54.6* | 32.4* | 9.28µM*
O=C(/C=C/c1ccc2c(c1)OCCCO2)c1ccccc1O | u | 234.0% | 170.6* | 77.9* | 199.0%
CC(C)(C)C(=O)NC(=O)Nc1ccccc1C(F)(F)F | 3.9% | 20.5% | 20.3 | 10.8* | 34.0%
COc1ccccc1C(c1nnnn1C(C)(C)C)N1CCCCCC1 (configuration not stated) | 1.4% | x | -4.6 | 2.2 | 8.28µM*
CN(C)S(=O)(=O)c1ccc(C(=O)Nc2cc(S(=O)(=O)Nc3ccccc3Cl)ccc2N2CCCCC2)cc1 | -0.2% | 1.31µM* | 8.8 | -4.5 | 2.33µM*
CN(Cc1ccccc1)CC(O)COc1ccc(CNCCc2ccncc2)cc1 (configuration not stated) | 3.6% | -47.2% | 16.7 | -0.4 | 5.22µM*
Cc1ccc(CNC(=O)C2CC3Cn4c(nc5ccccc54)C3N2C)o1 (configuration not stated) | x | 26.3% | x | x | -21.5%
Cc1c(-c2ccccc2)c(=O)oc2cc(O)ccc12 | 1.3% | 11.3% | 31.4 | 3.9 | u
Cc1ccc(C2(c3noc(CN4CCC(c5ccncc5)CC4)n3)CCCC2)cc1 | 3.0% | 11.7µM* | -14.5 | -6.8 | u
CC(=O)c1ccc(NC(=O)c2cnsn2)cc1 | -20.2% | u | 81.6* | 31.4* | 114.5%
N=c1c2c(n(Cc3ccc(Cl)c(Cl)c3)c3c1CCC3)CCCC2 | 1.2% | 10.1% | -21.2 | -1.7 | 0.147µM*
Cc1ccc(CN=C2Nc3ccccc3CS2)cc1 | u | 326.1% | 82.2* | 34.5* | 206.3%
CCn1c(C(=O)OC)cc2c1ccn2-c1ccc(F)cc1 | 3.8% | x | 112.7* | 54.0* | 10.5%
N=c1ccn(CC(=O)c2ccc(-c3ccccc3)cc2)cc1 | -5.8% | u | -5.4 | -0.7 | 0.828µM*
CC(C)OCCCn1c(=O)c2ccccc2n2c(CCC(=O)NC3CCN(Cc4ccccc4)CC3)nnc12 | -0.9% | 14.7µM* | -9.9 | -2.9 | u
N#Cc1ccc(/C=N/NC(=S)Nc2ccc(S(=O)(=O)N3CCOCC3)cc2)cc1 | 3.7% | u | -4.4 | -1.7 | u
CNC(=O)Nc1ccc(Cl)cc1 | -1.2% | 42.7% | 17.8 | 20.7* | 44.5%
SMILES | LmPK inh | Pf growth 96h | Shiga toxin inh | Cycloheximide cs | Pf growth 48h
O=C(Oc1ccc2ccc(OC(=O)N3CCCCCC3)cc2c1)N1CCCCCC1 | 4.0% | u | 39.8* | 22.5* | 51.7%
CC(C)CC(NS(=O)(=O)c1ccc2c(c1)oc(=O)n2C)C(=O)N1CC=C(c2ccccc2)CC1 (configuration not stated) | -0.1% | 10.4µM* | -7.0 | 2.8 | x
Cc1nn(C)c(C)c1NC(=O)CN1CCC(O)(c2ccc3c(c2)OCO3)CC1 | -1.1% | 10.4µM* | -7.0 | 2.1 | 11.5%
O=C(OC1C[C@@H]2CC3C[C@H](C1)N2CC3=O)c1c[nH]c2ccccc12 (some centres not stated) | x | 13.5µM* | x | x | 13.5µM*
COc1ccc(/C=C2\CCOC2=O)cc1 | -2.9% | 43.0% | 24.0 | 19.0 | 115.7%
COc1ccc(N2CCN(C(=O)COC(=O)Cc3c(F)cccc3Cl)CC2)cc1 | x | -3.6% | x | x | u
O=C1Nc2ccccc2OCc2c1cccc2[N+](=O)[O-] | 3.0% | 52.8% | 4.1 | 2.3 | u
CCOC(=O)c1nc(NNC(=O)c2ccc([N+](=O)[O-])cc2)sc1C | 2.9% | 3.29µM* | 8.0 | 1.8 | u
COc1ccc(CNc2cccc(C)n2)c(O)c1 | -4.4% | 232.4% | 10.7 | 3.0 | 8.8%
COc1ccc(C(=O)NC(=S)NNC(=O)c2ccco2)cc1 | 4.9% | 1.3% | 21.8 | 27.5* | -40.0%
O=C(c1ccc(COc2c(F)c(F)cc(F)c2F)o1)N1CCN(c2ccccc2)CC1 | 1.3% | -11.0% | -3.6 | 4.9 | u
Cc1ccc(/C=C/C(O)=C2/C(=O)N(C)C3(C)CC2c2ccccc2O3)cc1 (configuration not stated) | 3.5% | 11.8% | -10.9 | 2.4 | 11.7µM*
Cc1c(C(=O)c2ccc([N+](=O)[O-])cc2)c(=O)n(C)c(=O)n1C | 2.9% | -4.5% | 16.0 | 2.7 | -4.4%
CCN1CCN(C(=O)c2ccc(COc3ccc(Cl)cc3)o2)CC1 | -3.6% | -3.0% | -7.3 | -4.2 | 5.8%
CC1(C)C(=O)OC(c2cccc([N+](=O)[O-])c2)C2(CCCCC2)C1=O (configuration not stated) | 5.9% | 16.1% | 3.4 | 5.4 | u
O=C(OCC(=O)N1CCN(C(=O)c2ccco2)CC1)c1ccccc1NCCO | x | u | x | x | -4.8%
COc1ccc(C(=O)NC(=S)SCC(=O)O)cc1 | -5.4% | -2.1% | 26.5* | 14.9* | 39.3%
CN(CC(=O)Nc1ccc(Cl)c(C(F)(F)F)c1)C(=O)CCN1C(=O)C2CC=CCC2C1=O (configuration not stated) | x | -26.9% | x | x | -8.8%
O=C(c1ccc(COc2ccc(Cl)cc2Cl)o1)N1CCCC1 | 1.7% | 13.7% | 31.3 | 33.2* | 16.9%
O=C(NC1=NCCS1)C1Cc2ccccc2CN1C(=O)c1ccccc1 (configuration not stated) | 8.9% | u | 83.6* | 28.4* | 13.1%
NC1CCN(c2c(F)cc3c(=O)c(C(=O)O)cn(C4CC4)c3c2Cl)C1 (configuration not stated) | -2.8% | 0.738µM* | -18.7 | -2.3 | 5.86µM*
Cc1[nH]nc2c1C(C(C)c1ccccc1)C(C#N)=C(N)O2 (configuration not stated) | -6.9%[11.5 µM] | 25.9% | -14.9 | -2.6 | -22.0%
COc1ccc(CNC(=O)C2CCN(S(=O)(=O)c3ccc4c(c3)C(C)(C)C(=O)N4C)CC2)cc1 | -7.7% | 12.6% | -6.0 | -2.4 | u
Cc1ccc(C)c(S(=O)(=O)N2CCCOC2CNC(=O)C(=O)NCCC2=CCCCC2)c1 (configuration not stated) | 2.6% | -23.0% | 16.7 | -2.4 | -29.1%
CC1CCc2cc(F)cc3c(=O)c(C(=O)O)cn1c23 (configuration not stated) | -3.2% | u | -6.9 | 0.6 | 7.0%
CCOc1ccc(-n2cnc3scc(-c4ccc(OC)c(OC)c4)c3c2=O)cc1 | 9.8% | 2.62µM* | -8.4 | -0.7 | u
CCOC(=O)c1ccc(-c2cc(C)no2)[nH]1 | 3.7% | 62.6% | 41.9* | 9.9 | 64.7%
c1ccc2c(c1)OCC(CN1CCCCC1)O2 (configuration not stated) | x | u | x | x | -2.6%
